Several values for one entry are separate records, joined by “and”; a condition that tells them apart may be missing. Equal entries are not always repeated. In all, about 140,000 compounds went through this assay and about 320 (0.23%) were called active. Rule as the data show it: active = z-score mostly below about -2.9 (no sharp cut-off); inactive = mostly above about -1.9. This excerpt belongs to a sample that is enriched for actives.
Tested on: CapD gamma-glutamyltranspeptidase (Bacillus anthracis Ames Ancestor)
Experiment: Bacillus anthracis CapD inhibitors, primary screen, biochemical, fluorescence intensity (AID 492967)
Conditions: purified CapD enzyme, fluorescence intensity read-out; active compounds read low

SMILES | z-score
O=C(COC(=O)c1ccccc1)Nc1ncc(Cl)cc1Cl | 0.31 (inactive)
O=C(O)c1ccccc1-c1ccccc1C(=O)Nc1nccs1 | 0.375 (inactive)
CC(C)(C)OC(=O)/N=C(\N)N(CCCC(NC(=O)OC(C)(C)C)C(=O)NCc1cccs1)C(=O)OC(C)(C)C (configuration not stated) | -0.295 (inactive)
Cc1cc2c(cc1C)CSC(c1cc(Cl)cc(Cl)c1O)SC2 | -0.005 (inactive) and -0.385 (inactive)
CCc1ccc(NC(=O)Cc2csc(C)n2)cc1 | -0.185 (inactive)
Cc1ccc(C(=O)N/C(=C\c2ccccc2)C(=O)Nc2c(C)n(C)n(-c3ccccc3)c2=O)cc1 | -0.355 (inactive)
O=[N+]([O-])c1ccc(-c2ccc(-c3[nH]c(-c4cccc([N+](=O)[O-])c4)nc3-c3ccccc3)cc2)cc1 | 0.025 (inactive)
CN(C)C=NC(=O)c1ccc(Oc2ncc(C(F)(F)F)cc2Cl)cc1 | -0.275 (inactive)
NC(=S)c1ccc(-c2csnn2)cc1 | -0.465 (inactive)
CCOC(=O)c1cc2cccnc2nc1C | -0.34 (inactive)
CCOc1ncccc1C(=O)Nc1cccc(C(F)(F)F)c1 | -0.145 (inactive)
COC(=O)Nc1c(C)n(C)n(-c2ccccc2)c1=O | 0.115 (inactive)
Fc1ccccc1-c1nc(N2CCC3(CC2)OCCO3)c2ccccc2n1 | -0.275 (inactive)
O=C(c1ccc(C(F)(F)F)cc1)N1CCC(c2nnc(-c3ccccc3)o2)CC1 | -0.12 (inactive)
O=C(NCCCN1CCCCC1)c1cc(-c2ccncc2)nc2ccccc12 | 0.14 (inactive)
O=C1NC(=S)N/C1=C/c1cc(I)cc(I)c1O | -0.725 (inactive)
Cn1cc(CC(=O)Nc2ccccc2)c2ccccc21 | -0.8 (inactive)
N#CCC1NCCc2ccccc21 (configuration not stated) | -2.33 (inactive)
CC(C)CCOc1ccc(C(=O)C(C)C)cc1 | 0.445 (inactive)
COc1ccc(N2CCN(c3ncnc4sc(C(=O)NCc5ccccc5OC)c(C)c34)CC2)cc1 | -0.385 (inactive)
C=CCN1CCN(C(=O)C2CC2)CC1 | 0.655 (inactive)

SMILES | z-score
Nc1[nH]c(=S)sc1C(=O)Nc1nccs1 | -5.56 (active)
CN(Cc1ccccc1)C(=O)Cn1ncc2c3ccccc3n(Cc3ccccc3F)c2c1=O | 0.685 (inactive)
OC(CSCc1ccc(Cl)cc1)(c1ccccc1)c1ccccc1 | -0.53 (inactive)
O=C(c1ccc(Cn2c(=S)[nH]c3ccc(Br)cc3c2=O)cc1)N1CCN(C(=O)c2ccco2)CC1 | 0.025 (inactive)
CCC1CCCCN1C(=O)CSc1ccc(C)cc1 (configuration not stated) | -0.23 (inactive)
C=CCn1c(=S)sc2c(SCC(=O)N3CCc4ccccc43)ncnc21 | 1.31 (inactive)
O=c1oc2ccccc2cc1-c1nc(-c2ccc(Cl)cc2)cs1 | 0.955 (inactive)
CCOC(=O)C1=CN(Cc2ccc(OC)cc2)C=C(C(=O)OCC)C1c1cc(Br)c(OCC)c(OC)c1 | 22.1 (inactive)
CN(C(=O)Cn1nc(Cc2ccncc2)c2ccccc2c1=O)c1ccccc1 | 5.11 (inactive)
CC1(C)OCC([C@H]2O[C@@H]3OC(C)(C)OC3C2OC(=O)Nc2ccc(Cc3ccc(NC(=O)OC4C5OC(C)(C)O[C@H]5O[C@@H]4C4COC(C)(C)O4)cc3)cc2)O1 (some centres not stated) | -0.275 (inactive)
CC(=O)N1CCCN(S(=O)(=O)c2cccc3nonc23)CC1 | -0.285 (inactive)
C=C1Cn2c(nnc2-c2ccc(Br)cc2)S1 | 0.32 (inactive)
CCOC(=O)C1=NN(C(=O)CCc2ccccc2)C(O)(c2ccc(Cl)cc2)C1 (configuration not stated) | -1.38 (inactive)
CCC(C)NC(=O)c1onc(C)c1Cl (configuration not stated) | -0.44 (inactive)
CCCC(C(=O)O)N1C(=O)/C(=C/c2ccc(O)c(OCC)c2)SC1=S (configuration not stated) | -7.48 (active)
CCN1C(=O)/C(=C2/Sc3ccccc3N2CCCS(=O)(=O)O)SC1=S | -3.94 (active)
Cc1nc(Nc2ccc(S(N)(=O)=O)cc2)nc(Nc2ccc(S(N)(=O)=O)cc2)c1Br | -0.56 (inactive)
CCOC(=O)N/N=C1/c2ccccc2C2(O)NC(=O)NC12O (configuration not stated) | 0.15 (inactive)
O=C(O)c1cc2cccnc2nc1C(F)(F)F | -0.285 (inactive)
CCOc1ccc(C(=O)/C(C)=N/O)cc1 | -1.18 (inactive)
CC(C)NC(=O)CN1CCN(S(=O)(=O)c2cc(Cl)ccc2Cl)CC1 | -0.36 (inactive)

SMILES | z-score
CCOc1cccc2cc(C(=O)Nc3ccc(Oc4ccccc4)cc3)c(=O)oc12 | 1.48 (inactive)
COc1ccccc1N1CCN(c2ncnc3sc(C(=O)Nc4ccc5c(c4)OCCO5)c(C)c23)CC1 | -0.055 (inactive)
C=CCn1c(=S)sc2c(=O)[nH]c(C)nc21 | -5.7 (active)
O=C(O)c1cc2ccccc2c(=O)s1 | 0.97 (inactive)
N#CC(=C1C(=O)c2ccccc2C1=O)c1nc2ccccc2[nH]1 | -4.36 (active)
Cc1ccc(N2CCN(c3ccccc3)CC2)nn1 | -0.315 (inactive)
CCOC(=O)c1cc(C#N)c(C)nc1N1CCN(C(=O)OCCN2CCN(Cc3cc4c(cc3Cl)OCO4)CC2)CC1 | -0.455 (inactive)
O=C(CN1CCN(c2ccc([N+](=O)[O-])cn2)CC1)Nc1ccc2c(c1)OCO2 | -0.23 (inactive)
CCN(CC)C(=O)Cn1ncc2c3ccccc3n(Cc3ccccc3)c2c1=O | 2.73 (inactive)
CC(C)(C)NC(=S)NNc1c(Cl)cncc1Cl | 0.41 (inactive)
COc1ccc(CSc2nc(N)nc(-c3cccs3)c2C#N)cc1 | 3.26 (inactive)
COc1ccc(C(=O)NNC(=O)C2CCN(c3ccc(C(F)(F)F)cn3)CC2)cc1 | 3.11 (inactive)
O=C1CC(c2c(Cl)cccc2Cl)c2ccc3ccccc3c2N1 (configuration not stated) | 0 (inactive)
CCOC(=O)c1ccc(N2N=C(C(F)(F)F)/C(=C/c3cc(Cl)c(O)c(OC)c3)C2=O)cc1 | -0.22 (inactive)
O=C(O)c1cc2c(s1)CS(=O)(=O)C2 | -3.92 (active)
COc1ccc(CN2C(=O)CC(C(=O)Nc3ccc(F)cc3)SC2=Nc2ccccc2)cc1 (configuration not stated) | -0.02 (inactive)
CC(C)(C)c1ccc(S(=O)(=O)Nc2ccc3c(c2)N(S(=O)(=O)c2cccc(C(F)(F)F)c2)CC3)cc1 | -0.6 (inactive)
CC1CCC(C(C)C)C(OCC(O)CN2CCN(c3ccccc3)CC2)C1 (configuration not stated) | 0.045 (inactive)
COc1ccccc1C1CCN(C(=O)c2ccccc2C(F)(F)F)CC1 | 0.315 (inactive)
CCNC(=O)C(=O)Nc1cccc(C(F)(F)F)c1 | 0.01 (inactive)
